Values joined by “and” are separate entries in the source; they are usually repeats but may differ in a detail not shown here. Identical values can stand only once. About 40 (0.06%) of roughly 65,000 compounds were called active. Calls follow the shape of the dose curve; as a rule, active = well fitted activation curve with a large enough effect; inconclusive = small, poorly fitted or top-dose-only effect; inactive = flat fitted curve, though single readings scatter. The sample as a whole holds a higher share of actives than the screen did.
Assay: qHTS Assay for Modulators of Hemoglobin Beta Chain Splicing; also: 0% is about no effect
Settings: HBB splicing reporter cell assay, EGFP reporter with mutant IVS2-654 intron; Potency: activation; series mostly up to 46.1 µM; activation: at the top concentration
From the text: NIH Chemical Genomics Center [NCGC]
NIH Molecular Libraries Screening Centers Network [MLSCN]
PI Name: Dr. Ryszard Kole
Modulation of Alternative Splicing as Therapy
Abnormal splicing is associated with a number of diseases, including cancer and genetic diseases such as cystic fibrosis, muscular dystrophy and beta-thalassemia. Alteration of disease associated splicing patterns provides a promising target for treatment. […] Mutations in the second intron of the beta-globin gene at positions are clinically relevant and cause mis-splicing which results in an out of frame gene product.
EGFP-654 and 705 HeLa Cells as screen system.
HeLa cell lines were stably transfected with a construct in which the EGFP (enhanced green fluorescent protein) cDNA was interrupted by the second intron of the beta-globin gene (IVS2-654). The ISV2 intron contains mutations which cause mis-splicing of EGFP and premature termination of EGFP which results in a nonfluorescent protein product. […] Expression of the transgene was driven by the CMV promoter. We concluded that a low molecular weight compound, which restored correct splicing of intron 2 would also generate functional EGFP protein, resulting in a fluorescent signal. Thus, the HeLa cells that express the EGFP-654 construct can be used for high throughput screening of a chemical library.
NCGC Assay Protocol Summary:
High Throughput Screening. Freshly thawed HeLa EGFP-654 cells were seeded in 5 ul of optimem media (Invitrogen) containing 2 % fetal calf serum (Hyclone) and 1x penicillin/streptomycin (Invitrogen) at a concentration of 500 cells per well in 1536-well plates. Cells were incubated overnight at 37C in 5% CO2. The next day, cells were treated with DMSO, 500 nM antisense ISV2 654 PNA control oligo, or library compound and allowed to grow at 37C in 5% CO2 for 2 days. The PNA oligo blocked the mutation site in the intron and allowed proper (wild type) splicing to occur, resulting in full length EGFP expression and also allowed for optimization of the assay parameters. Plates were read in the Acumen Explorer (TTP Labtech) using 488 nm laser excitation and 500-520 nm emission PMT filter in a 1 x […] capture mode. Fluorescnet Fluorescent objects ranging in size from […] were measured and the total peak GFP intensity for each well was used for data analysis.
Keywords: Thalassemia, beta-thalassemia, beta-globin, EGFP, ISV2 654, ISV2 705, SSO, PNA, antisense, splicing, MLSMR, MLSCN, NIH Roadmap, qHTS, NCGC

activation, inactive:
Oc1ccc(O)c2c(O)cccc12 -0.446%
CC(C)[C@@H](CC(=O)N[C@@H]1CCNC[C@H]1C(=O)N[C@H](CC(=O)N[C@@H](CCC(=O)O)CC(=O)O)Cc1ccccc1)NC(=O)C[C@H](CO)NC(=O)[C@@H]1CNCC[C@H]1N 2.36%
CCCNC(=O)OC[C@@H]1O[C@H](c2ccccc2)C=C[C@@H]1Oc1ccc(OC)cc1 -1.16% [at 9.22 µM, normalised to 500 nM splice-correcting PNA]
C/C(CCN1CCc2nc(-c3ccccc3)c(-c3ccccc3)cc2C1)=N\O[C@@H](C)c1cn([C@@H]2COC[C@@H]2O)nn1 -1.08% [at 9.22 µM, normalised to 500 nM splice-correcting PNA]
COc1ccccc1CNc1nc(-c2c(C)noc2C)nc2ccccc12 -0.267%
CNC(=O)C1(C)C=CC2(CCCCC2)N1C(C)=O (stereo not drawn) -1.62%
FC(F)(F)c1ccccc1-c1nc(-n2ccnc2)c2ccccc2n1 -0.152%
COC(=O)[C@@]1(Cc2ccc(F)cc2)[C@H]2c3cc(C(=O)N(C)C)n(CCc4c[nH]c5ccc(OC)cc45)c3C[C@H]2CN1C(=O)c1ccccc1 0.012%
O=C(Cl)c1ccccc1[N+](=O)[O-] -0.267%
CCOC(=O)[C@]1(C(/C=C/c2ccco2)NC(=O)OC)CCCC1=O (stereo partly drawn) 0.739% [at 9.22 µM, normalised to 500 nM splice-correcting PNA]
O=C(c1ccncc1)N1CCC2(CCCN(C(c3ccccc3)c3ccccc3)C2)CC1 0.276%
COC(=O)N1CCC2(CCCN(Cc3ccccc3OC)C2)CC1 -1.36%
C[C@H](CCC(=O)O)[C@H]1CC[C@@H]2[C@H]3CC[C@H]4C[C@H](O)CC[C@@]4(C)[C@@H]3CC[C@@]21C 1.15% [at 9.22 µM, normalised to 500 nM splice-correcting PNA]
CC[C@H](c1ccccc1)c1cc(C(C)(C)C)cc(C(C)(C)C)c1O -0.113% [at 9.22 µM, normalised to 500 nM splice-correcting PNA]
COc1ccccc1CNc1ncnc2ccc(-c3ccc4c(c3)OCO4)cc12 -0.815%
CN1C(=O)C[C@H](c2ccccc2)C1=O 0.654% [at 20.6 µM, normalised to 500 nM splice-correcting PNA]
CCCCNc1nc(C)nc2c1nc(-c1ccccc1)n2CCCCN(CC)CC -0.934%
O=C(c1ccco1)N1CCC[C@@]2(CCN(c3ccccc3)C2)C1 -0.234%
COc1ccc(-n2c(=O)c(-c3cn(C)c4ccccc34)nc3cnc(OC)nc32)cc1 1.65%
N#CCCn1c(=O)c(-c2cc(F)cc(F)c2)nc2cnc(Oc3ccccc3)nc21 -1.62%
CCOc1ccc(N=NS(=O)(=O)O)cc1 3.52% [at 9.22 µM, normalised to 500 nM splice-correcting PNA]
CC(=O)OCC(COC(C)=O)OC(C)=O 1.19%
O=C(O)CC(C(=O)O)C(CC(=O)O)C(=O)O (stereo not drawn) 1.17%
COc1ccc2[nH]cc(CCNc3nc(-c4cccc(NS(C)(=O)=O)c4)nc4ccccc34)c2c1 -1.42%
Cc1cc(Cl)ccc1OCC(=O)Oc1c(Cl)c(Cl)c(Cl)c(Cl)c1Cl 0.153% [at 9.22 µM, normalised to 500 nM splice-correcting PNA]
Cc1c(NC(=O)c2cccnc2)c(=O)n(-c2ccccc2)n1C -1.86% [at 20.6 µM, normalised to 500 nM splice-correcting PNA]
CC(C)=CCC/C(C)=C/CO/N=C1/C[C@@H](O)[C@@H](O)[C@@H]2[C@@H]3C(=O)N(C(C)(C)C)C(=O)[C@H]3CC[C@H]12 -1.71% [at 9.22 µM, normalised to 500 nM splice-correcting PNA]
COc1ccc(NC(=O)N2CC3(CCN(C(=O)c4cccn4C)CC3)C2)cc1 3.19%
Cc1cc2nc3c(=O)[nH]c(=O)nc-3n(C[C@H](O)[C@H](O)[C@H](O)CO)c2cc1C -0.785%
CC[N+](C)(CC)CCC[n+]1c(-c2ccccc2)c2cc(N)ccc2c2ccc(N)cc21 -0.429% [at 20.6 µM, normalised to 500 nM splice-correcting PNA]
Cc1nc2cnc(N3CCNCC3)nc2n(Cc2ccc(F)cc2)c1=O -0.46%
COc1ccc(/C=C/NC(=O)Cc2ccc(OC)c(OC)c2)cc1 1.47% [at 9.22 µM, normalised to 500 nM splice-correcting PNA] and 0.37% [at 9.22 µM, normalised to 500 nM splice-correcting PNA]
Cc1cc(C(=O)O)ccc1[N+](=O)[O-] 0.443%
C[C@@H]1O[C@@H](O[C@@H]2[C@@H](O)[C@H](OCCc3ccc(O)c(O)c3)O[C@H](CO[C@@H]3O[C@H](CO)[C@@H](O)[C@H](O)[C@H]3O)[C@H]2OC(=O)/C=C/c2ccc(O)c(O)c2)[C@H](O)[C@H](O)[C@H]1O -0.894%
NCC(=O)[C@@H](O)[C@H](O)[C@H](O)CO 0.718% [at 9.22 µM, normalised to 500 nM splice-correcting PNA]
CC(C)NC(=O)N1CCCC2(CCN(C(=O)c3cccn3C)CC2)C1 2.69%
CCNC(=S)NCC -0.328%
COc1ncc2nc(-c3ccc(Cl)cc3)c(=O)n(-c3ccccc3)c2n1 0.498%
COc1ccccc1-c1nc(N2CCN(C)CC2)c2ccccc2n1 -1.17%
COCCNc1ccnc(-c2cccc(NS(C)(=O)=O)c2)n1 -0.582%
CC(C)(O/N=C(\C(=O)N[C@@H]1C(=O)N2C(C(=O)[O-])=C(C[n+]3ccccc3)CS[C@@H]12)c1csc(N)n1)C(=O)O -0.237% [at 20.6 µM, normalised to 500 nM splice-correcting PNA]
O=Cc1c(Cl)cccc1Cl -1.03%
CCCCC/C=C/C=C/C=O 1.32%
O=c1c(-c2cccs2)nc2cnc(Oc3ccccc3)nc2n1-c1ccccc1 7.2%
CC1=C(C(=O)OCc2ccccc2)C(c2ccc(C(F)(F)F)cc2)NC(=O)N1CCCCCC(=O)O (stereo not drawn) -0.181%
COc1cccc(-c2cc(NCCc3c[nH]c4ccc(OC)cc34)ncn2)c1 -0.561%
O=C1C[C@@H](O)[C@@H](O)[C@H]2[C@@H]3C(=O)N(Cc4ccc5c(c4)OCO5)C(=O)[C@@H]3CC[C@H]12 3.01% [at 9.22 µM, normalised to 500 nM splice-correcting PNA] and 2.86% [at 9.22 µM, normalised to 500 nM splice-correcting PNA]
CC(C)CN1CCc2nc(-c3ccccc3)c3c(c2C1)COC(C)C3 (stereo not drawn) 2% [at 9.22 µM, normalised to 500 nM splice-correcting PNA]
